# From PubChem BioAssay
# Calls of active or inactive are those of the source.
# Experiments:
# [1] = compound effects on lung adenocarcinoma cell viability – A549, calcein-AM fluorescence, 48 h, basal, profiling panel (AID 1162); conditions: higher = more signal
# [2] = compound effects on differentiated 3T3-L1 adipocyte viability – cell-based, 3T3-L1 adipocytes, calcein-AM fluorescence, 48 h, basal, profiling panel (AID 1163); conditions: 3T3-L1 adipocytes viability, higher = more signal
# [3] = compound effects on hepatocellular carcinoma cell viability – HepG2, calcein-AM fluorescence, 48 h, basal, profiling panel (AID 1164); conditions: higher = more signal
# [4] = compound effects on multiple myeloma cell viability – MM1S, calcein-AM fluorescence, 48 h, basal, profiling panel (AID 1165); conditions: higher = more signal
# [5] = calcein-AM signal in unstimulated myeloma cells – cell-based, calcein-AM fluorescence, 48 h, PK04 Diversity Set, profiling panel (AID 1166); conditions: RPMI8226 myeloma viability, higher = more signal;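 further: cells grown under basal conditions without added stimulus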
# [6] = JC-1 mitochondrial signal, unstimulated HepG2 cells – cell-based, JC-1 fluorescence, 24 h, 100 nL compound, profiling panel (AID 1167); conditions: HepG2 mitochondrial potential, higher = more signal
# [7] = JC-1 mitochondrial signal, unstimulated adipocytes – cell-based, JC-1 fluorescence, 3T3-L1 adipocytes, 24 h, 100 nL compound, profiling panel (AID 1168); conditions: JC-1 mitochondrial fluorescence, higher = more signal, called active from +8 up or from −8 down
# [8] = JC-1 mitochondrial signal, unstimulated myeloma cells – cell-based, JC-1 fluorescence, RPMI8226, 24 h, 100 nL compound, profiling panel (AID 1169); conditions: JC-1 mitochondrial potential fluorescence, higher = more signal
# [9] = JC-1 mitochondrial signal, unstimulated MM1S myeloma – cell-based, JC-1 fluorescence, 24 h, 100 nL compound, profiling panel (AID 1170); conditions: MM1S mitochondrial potential, higher = more signal
# [10] = resazurin metabolic signal in A549 cells – cell-based, resazurin fluorescence, 24 h, PK04 Diversity Set, profiling panel (AID 1171); conditions: A549 viability, higher = more signal, called active from +8 up or from −8 down
# Further: test concentration not given here.
SMILES,z-score [1],z-score [2],z-score [3],z-score [4],z-score [5],z-score [6],z-score [7],z-score [8],z-score [9],z-score [10]
CC(=O)NCCCC[C@@H]1NC(=O)[C@@H]2C[C@H](C(=O)NCCCCCNC(=O)CS)[C@H](c3cccc(OCCO)c3)N2C1=O,0.189,0.767,-0.884,0.28,0.403,-1.12,-0.843 (inactive),0.436,-0.892,0.131 (inactive)
O=C1N(Cc2ccccc2)c2ccccc2[C@@H]2OC(c3ccc(OCCCO)cc3)=N[C@]12CCS(=O)(=O)c1ccccc1,-0.221,0.0205,0.455,-0.527,0.144,-1.33,1.86 (inactive),-0.669,-0.605,0.404 (inactive)
C=CCN1C(=O)[C@]2(O[C@H](CCn3cc([C@H](O)c4ccccc4)nn3)[C@@H]([Si](C)(C)c3ccc(OC)cc3)[C@@H]2C)c2ccccc21,-0.366,0.76,-1.85,-2.65,-4.3,-0.97,0.203 (inactive),-0.953,-2.26,-1.75 (inactive)
O=C1NC(=O)C2C1C=CC(C(O)c1cccs1)N2Nc1ccc(Cl)cc1Cl (stereo not given),-0.599,-0.191,-0.165,-1.71,-0.884,-2.1,0.0583 (inactive),0.236,-0.219,-0.523 (inactive)
COc1ccc(CCNC(=O)[C@@]2(Sc3ccc(C)cc3)CC(=O)N(C3Cc4ccccc4C3)[C@@H]2c2ccc(CO)cc2I)cc1,2.04,0.129,0.082,-2.56,-1.99,0.26,-0.279 (inactive),-0.597,-0.565,0.86 (inactive)
CN(C)CCCC[C@@H]1NC(=O)[C@@H]2C[C@H](C(=O)NCCCCCCN)[C@H](c3cccc(OCCO)c3)N2C1=O,-0.481,1.24,-1.21,-0.304,0.294,-1.3,-0.735 (inactive),-0.17,0.454,-0.511 (inactive)
Cc1ccc([C@@H]2C[C@@H](Sc3ccccc3)[C@H](C(=O)O)CN2S(=O)(=O)c2ccc(C)cc2)cc1,-0.687,0.154,-0.316,-0.681,-3.33,-1.2,-0.183 (inactive),-0.268,0.928,0.39 (inactive)
OCCCC1=CC(c2cccs2)N(Cc2cc3c(cc2Br)OCO3)CC1 (stereo not given),-0.433,1.03,0.145,-1.44,-1.52,-0.578,-0.359 (inactive),-0.707,-0.145,-0.178 (inactive)
C=C(CCCC)C(=O)CC[C@@H](OC(=O)c1ccccc1-c1ccccc1C(=O)O)c1ccc(OCCO)cc1,-0.465,1.22,0.515,-3.37,-3.04,-1.4,-1.03 (inactive),-0.659,-0.137,0.128 (inactive)
CCOC(=O)C[C@H]1[C@H](OC(=O)c2ccccc2-c2ccccc2)[C@@H](NC(=O)CC(C)C)c2cc(OCCCO)ccc2N1C(=O)Cc1ccc(OC)cc1,0.412,0.417,0.612,-1.52,-0.884,1.4,0.652 (inactive),-0.0827,0.32,1.34 (inactive)
[N-]=[N+]=Nc1ccccc1[C@@H]1OC(c2ccc(OCCCO)cc2)=N[C@]1(CCS(=O)(=O)c1ccccc1)C(N)=O,-0.811,-0.267,-0.554,-0.648,0.0806,-2.73,-1.91 (inactive),-0.0842,-0.305,0.404 (inactive)
C=CC(=C)[C@H]1Oc2ccccc2S(=O)(=O)N2CCC[C@@H]12,0.159,0.0997,-1.23,-0.391,-1.64,-0.708,-0.0333 (inactive),-0.295,0.941,0.0255 (inactive)
COC(=O)[C@@]1(Cc2ccc(OC)cc2)[C@H]2c3cc(C(=O)N(C)C)n(Cc4ccc(S(C)(=O)=O)cc4)c3C[C@H]2CN1C(=O)c1ccccc1,2.88,0.449,1.13,0.636,1.51,3.14,-0.572 (inactive),0.484,-1.11,0.0073 (inactive)
CNS(=O)(=O)c1ccc(C)cc1,0.753,0.451,1.4,0.269,0.0427,0.384,1 (inactive),-0.049,0.937,-0.126 (inactive)
COC(=O)[C@@]1(Cc2ccc(OC)cc2)[C@@H]2C(=CC(=O)[C@H]2CC(=O)C(=O)N2CCCC2)CN1C(=O)c1ccccc1,-0.0504,-0.386,-0.167,-0.565,-1.17,0.718,-0.407 (inactive),-0.356,-1.69,0.408 (inactive)
[N-]=[N+]=NCc1ccccc1[C@@H]1OC(c2ccc(OCCCO)cc2)=N[C@]1(Cc1ccccc1)C(N)=O,0.88,1.5,0.493,-0.527,-1.63,1.49,-0.534 (inactive),-0.75,-1.1,0.479 (inactive)
CC(C)C[C@@H]1NC(=O)[C@@H]2C[C@H](C(=O)NCc3ccc(F)cc3)[C@H](c3cccc(OCCO)c3)N2C1=O,1.21,-0.613,0.259,1.04,0.828,1.9,0.0605 (inactive),-0.0212,-0.657,0.234 (inactive)
C=CCNC(=O)[C@@H]1[C@H]2C(=O)O[C@H](c3ccccc3)[C@H](c3ccccc3)N2[C@H](c2ccc(O)cc2)[C@@]12C(=O)N(C(=O)OCCOC)c1ccc(C#CCNC(N)=O)cc12,0.978,0.921,0.866,0.768,1.09,-0.194,-0.323 (inactive),0.383,0.751,-0.645 (inactive)
COC(=O)[C@@]1(Cc2ccc(OC)cc2)[C@H]2c3cc(C(=O)N(C)C)n(C)c3C[C@H]2CN1C(=O)c1ccccc1,-1.37,0.288,-1.7,-2.27,-2.47,2.66,-0.536 (inactive),-0.701,-1.17,-0.482 (inactive)
C=C[C@H](C)[C@@H](OC(=O)Nc1ccc(OC)cc1)c1ccc(O)c2ccccc12,-1.17,0.323,-1.54,-2.78,-4.12,-3.42,-1.19 (inactive),-1.01,-1.94,-1.12 (inactive)
CC1(C)[C@@H]2CC(C(O)C3C=CC4C(=O)N(c5ccccc5)C(=O)C4N3Nc3ccc([N+](=O)[O-])cc3)=C[C@H]1C2 (stereo not given in full),-0.0923,-0.484,-0.0345,0.114,0.287,-1.41,-2.48 (inactive),0.428,-1.09,0.539 (inactive)
